# The source made the active and inactive calls.
# What was measured:
# [1] = small molecules captured by biotinylated probe aFSTL3 – biochemical, small-molecule microarray, fluorescence 635/667, stem cell growth factor project, primary screen (AID 1064); conditions: higher = more signal;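 further: measures binding of the biotinylated anti-FSTL3 antibody to printed compounds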
# [2] = binders from COS7 lysate, DM2A8 probe, primary screen, torsin A project, cell lysate, small-molecule microarray, fluorescence 635/667 (AID 1065); conditions: higher = more signal, COS7 lysate expressing mutant human TOR1A
# [3] = small molecules captured by biotinylated probe aFGF2 – biochemical, small-molecule microarray, fluorescence 635/667, stem cell growth factor project, primary screen (AID 1067); conditions: higher = more signal;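 further: measures binding of biotinylated aFGF2 protein to printed compounds on slides; z-score merges feature fluorescence and signal-to-noise across triplicate slides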
# [4] = small molecules captured by biotinylated probe aFGF10 – biochemical, small-molecule microarray, fluorescence 635/667, stem cell growth factor project, primary screen (AID 1071); conditions: higher = more signal;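 further: score merges 667 nm spot intensity and signal to noise from triplicate slides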
# [5] = target: Neurogenic locus notch homolog protein 2 (Homo sapiens) (UniProt Q04721); experiment: small molecules binding Notch2 protein – biochemical, small-molecule microarray, 635 nm fluorescence, stem cell growth factors, primary screen (AID 1073); conditions: higher = more signal
# [6] = target: Pro-neuregulin-1, membrane-bound isoform (Homo sapiens) (UniProt Q02297); experiment: small molecules binding neuregulin-1 protein – biochemical, small-molecule microarray, fluorescence 635/667, psychiatric disease protein project, primary screen (AID 1075); conditions: NRG1 binding, 635 nm fluorescence, higher = more signal;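 further: score combines 667 nm spot fluorescence with signal to noise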
# [7] = tested on: Neuregulin-1 EGF-like domain; experiment: small molecules binding NRG1 EGF domain – biochemical, small-molecule microarray, 635 nm fluorescence, primary screen (AID 1081); conditions: higher = more signal;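 further: binding of the protein to compounds printed on small-molecule microarray slides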
# [8] = FRG1 expression reporter modulators in myotubes – cell-based, C2C12 myotubes, firefly/Renilla luciferase, luminescence, FRG1 inhibition for FSHD, primary screen (AID 1084); conditions: FRG1 promoter luciferase, higher = more signal, called active from +8 up or from −8 down
# [9] = small molecules captured by biotinylated probe aFST – biochemical, small-molecule microarray, fluorescence 635/667, stem cell growth factor project, primary screen (AID 1086); conditions: higher = more signal;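 further: score merges 667 nm fluorescence with signal-to-noise of each printed compound spot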
# [10] = binders of probe aHhip on microarray, primary screen, stem cell growth factor project, biochemical, small-molecule microarray, fluorescence 635/667 (AID 1087); conditions: higher = more signal;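 further: score merges spot fluorescence at 667nm with spot signal to noise ratio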
# [11] = tested on: PRMT1 (protein arginine N-methyltransferase 1); experiment: small molecules binding arginine methyltransferase PRMT1 – biochemical, small-molecule microarray, 635 nm fluorescence, primary screen (AID 1088); conditions: higher = more signal;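 further: binding of Prmt1 protein to compounds spotted on small-molecule microarray slides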
# [12] = growth effects on S. cerevisiae YJM789 – YJM789 clinical isolate, OD600, 24 h, basal, primary screen (AID 1089); conditions: higher = more signal, called active from +8 up or from −8 down;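 further: growth of clinical yeast isolate S. cerevisiae YJM 789 seeded 1000 cells per well; test concentration not given here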
# [13] = S. pombe growth modifiers, basal conditions – strain 972, OD600, 24 h, no modulator, primary screen (AID 1090);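 further: basal condition with compound alone and no growth modifier present; test concentration not given here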; conditions: S. pombe 972 growth, higher = more signal, called active from +8 up or from −8 down
# [14] = budding yeast growth modifiers under rapamycin – strain BY4716, OD600, 96 h, primary screen (AID 1091); further: test concentration not given here; conditions: S. cerevisiae BY4716 + rapamycin, higher = more signal, called active from +8 up or from −8 down
# [15] = target: Torsin-1A-interacting protein 2 (Homo sapiens) (UniProt Q8NFQ8); experiment: small molecules binding lysate-expressed LULL1 – cell lysate, human LULL1 lysate, 635/667 nm fluorescence, primary screen (AID 1092); conditions: small-molecule microarray, hLULL1 lysate binding, 635 nm fluorescence; higher = more signal;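 further: probe is lysate of COS7 cells overexpressing human LULL1; score merges per-feature 667 nm fluorescence with signal-to-noise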
# [16] = optical density change of DRC41 E. coli – strain DRC41, OD650, 24 h, E. coli filamentation project, primary screen (AID 1093);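 further: MC1000 strain lacking acrAB efflux and sulA so SOS filamentation is blocked; test concentration not given here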; conditions: E. coli DRC41 growth, higher = more signal, called active from +8 up or from −8 down
# [17] = probe aLefty2 binding to arrayed compounds – biochemical, biotinylated probe, 635/667 nm fluorescence, primary screen (AID 1094); conditions: small-molecule microarray, higher = more signal;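 further: score merges spot fluorescence near 667 nm with spot signal-to-noise ratio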
# [18] = tested on: Noggin (protein binding on small-molecule microarray); experiment: small molecules binding Noggin protein – biochemical, 635/667 nm fluorescence, primary screen (AID 1095); conditions: 635 nm fluorescence, higher = more signal;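 further: score merges 667 nm feature fluorescence with signal to noise over triplicate slides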
# [19] = target: Neurogenic locus notch homolog protein 3 (Homo sapiens) (UniProt Q9UM47); experiment: small molecules binding NOTCH3 protein – biochemical, 635/667 nm fluorescence, primary screen (AID 1096); conditions: small-molecule microarray, 635 nm fluorescence, higher = more signal
# [20] = probe aEGFR binding to arrayed compounds – biochemical, biotinylated probe, 635/667 nm fluorescence, primary screen (AID 1097); conditions: small-molecule microarray, higher = more signal;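 further: probe is a biotinylated anti-EGFR antibody binding compounds printed on slides; score combines fluorescence near 667 nm and signal to noise of each spot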
# Neurogenic locus notch homolog protein 2 (Homo sapiens), sequence (Q04721 whole entry, looked up, canonical isoform): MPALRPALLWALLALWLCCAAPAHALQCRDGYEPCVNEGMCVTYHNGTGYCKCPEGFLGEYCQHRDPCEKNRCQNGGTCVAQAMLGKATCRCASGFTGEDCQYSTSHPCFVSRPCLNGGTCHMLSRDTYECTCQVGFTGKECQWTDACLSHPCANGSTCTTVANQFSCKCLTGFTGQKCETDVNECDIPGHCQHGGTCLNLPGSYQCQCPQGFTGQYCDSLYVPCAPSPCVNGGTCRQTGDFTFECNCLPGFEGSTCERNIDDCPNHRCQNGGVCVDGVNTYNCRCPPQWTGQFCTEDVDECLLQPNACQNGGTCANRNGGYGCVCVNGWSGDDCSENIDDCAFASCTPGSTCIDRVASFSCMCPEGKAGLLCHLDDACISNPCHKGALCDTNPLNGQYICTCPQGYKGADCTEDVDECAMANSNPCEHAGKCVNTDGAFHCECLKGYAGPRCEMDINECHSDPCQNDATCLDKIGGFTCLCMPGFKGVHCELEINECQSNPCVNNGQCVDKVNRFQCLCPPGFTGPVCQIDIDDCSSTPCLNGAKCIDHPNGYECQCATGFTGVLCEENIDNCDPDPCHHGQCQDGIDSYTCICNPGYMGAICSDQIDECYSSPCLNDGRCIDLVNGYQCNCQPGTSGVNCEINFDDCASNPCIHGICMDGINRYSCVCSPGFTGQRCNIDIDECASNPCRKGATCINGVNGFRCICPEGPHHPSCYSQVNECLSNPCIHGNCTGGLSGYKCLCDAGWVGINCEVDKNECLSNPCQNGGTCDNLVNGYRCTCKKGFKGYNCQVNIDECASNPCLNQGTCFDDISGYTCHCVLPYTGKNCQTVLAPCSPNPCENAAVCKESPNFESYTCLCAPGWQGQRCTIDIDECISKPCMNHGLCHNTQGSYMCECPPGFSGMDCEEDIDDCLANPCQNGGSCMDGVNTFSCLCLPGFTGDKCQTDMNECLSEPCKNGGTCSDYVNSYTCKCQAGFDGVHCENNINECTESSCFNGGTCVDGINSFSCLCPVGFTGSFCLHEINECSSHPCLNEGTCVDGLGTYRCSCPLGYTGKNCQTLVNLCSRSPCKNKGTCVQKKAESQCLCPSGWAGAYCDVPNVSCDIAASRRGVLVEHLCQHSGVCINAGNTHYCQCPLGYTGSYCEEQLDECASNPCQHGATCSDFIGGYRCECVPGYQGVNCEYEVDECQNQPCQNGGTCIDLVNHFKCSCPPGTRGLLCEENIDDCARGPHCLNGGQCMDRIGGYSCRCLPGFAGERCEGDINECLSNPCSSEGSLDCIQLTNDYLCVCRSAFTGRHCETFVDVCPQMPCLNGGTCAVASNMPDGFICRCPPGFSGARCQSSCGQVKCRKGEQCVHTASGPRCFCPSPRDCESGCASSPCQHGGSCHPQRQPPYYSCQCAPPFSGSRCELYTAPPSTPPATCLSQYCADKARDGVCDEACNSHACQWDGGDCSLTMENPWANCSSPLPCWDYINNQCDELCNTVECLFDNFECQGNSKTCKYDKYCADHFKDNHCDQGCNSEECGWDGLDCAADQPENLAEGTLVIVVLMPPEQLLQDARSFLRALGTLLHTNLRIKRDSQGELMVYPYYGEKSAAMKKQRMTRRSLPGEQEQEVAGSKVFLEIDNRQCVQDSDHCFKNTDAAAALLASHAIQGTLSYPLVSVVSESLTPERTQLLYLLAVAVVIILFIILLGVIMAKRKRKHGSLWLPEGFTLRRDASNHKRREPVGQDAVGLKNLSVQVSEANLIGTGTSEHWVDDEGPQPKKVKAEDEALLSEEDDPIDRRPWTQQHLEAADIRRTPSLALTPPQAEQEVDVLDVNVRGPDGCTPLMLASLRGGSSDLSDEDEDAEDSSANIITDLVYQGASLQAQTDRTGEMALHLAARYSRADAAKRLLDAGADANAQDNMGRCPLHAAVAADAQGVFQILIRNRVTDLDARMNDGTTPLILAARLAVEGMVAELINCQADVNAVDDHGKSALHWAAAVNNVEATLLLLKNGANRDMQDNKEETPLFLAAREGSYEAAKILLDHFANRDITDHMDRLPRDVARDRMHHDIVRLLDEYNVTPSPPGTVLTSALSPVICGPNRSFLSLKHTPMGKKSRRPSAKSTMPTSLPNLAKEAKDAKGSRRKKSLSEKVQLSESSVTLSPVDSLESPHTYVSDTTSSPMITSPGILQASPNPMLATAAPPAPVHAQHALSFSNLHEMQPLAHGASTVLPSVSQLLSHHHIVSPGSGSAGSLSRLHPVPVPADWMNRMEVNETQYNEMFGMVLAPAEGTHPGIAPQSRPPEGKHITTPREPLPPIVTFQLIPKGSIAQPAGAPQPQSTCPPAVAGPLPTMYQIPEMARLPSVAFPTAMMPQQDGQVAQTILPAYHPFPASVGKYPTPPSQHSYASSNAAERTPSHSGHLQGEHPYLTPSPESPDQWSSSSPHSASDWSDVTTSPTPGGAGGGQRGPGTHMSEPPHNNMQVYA
# Torsin-1A-interacting protein 2 (Homo sapiens), sequence (Q8NFQ8 whole entry, looked up): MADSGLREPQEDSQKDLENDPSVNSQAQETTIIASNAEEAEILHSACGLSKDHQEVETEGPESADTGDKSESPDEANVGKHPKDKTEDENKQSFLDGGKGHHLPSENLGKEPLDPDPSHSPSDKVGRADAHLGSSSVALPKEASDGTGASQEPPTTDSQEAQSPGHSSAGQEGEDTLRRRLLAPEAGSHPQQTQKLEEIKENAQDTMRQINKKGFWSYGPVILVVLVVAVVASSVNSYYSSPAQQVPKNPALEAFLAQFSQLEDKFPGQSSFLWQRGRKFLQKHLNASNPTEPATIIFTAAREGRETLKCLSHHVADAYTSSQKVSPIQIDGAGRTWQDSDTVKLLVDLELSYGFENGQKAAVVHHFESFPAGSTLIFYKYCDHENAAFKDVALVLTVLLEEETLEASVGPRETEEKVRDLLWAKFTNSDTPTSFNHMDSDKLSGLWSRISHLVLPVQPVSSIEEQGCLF
# Pro-neuregulin-1, membrane-bound isoform (Homo sapiens), sequence (Q02297 whole entry, looked up, the tested form may be a part, canonical isoform): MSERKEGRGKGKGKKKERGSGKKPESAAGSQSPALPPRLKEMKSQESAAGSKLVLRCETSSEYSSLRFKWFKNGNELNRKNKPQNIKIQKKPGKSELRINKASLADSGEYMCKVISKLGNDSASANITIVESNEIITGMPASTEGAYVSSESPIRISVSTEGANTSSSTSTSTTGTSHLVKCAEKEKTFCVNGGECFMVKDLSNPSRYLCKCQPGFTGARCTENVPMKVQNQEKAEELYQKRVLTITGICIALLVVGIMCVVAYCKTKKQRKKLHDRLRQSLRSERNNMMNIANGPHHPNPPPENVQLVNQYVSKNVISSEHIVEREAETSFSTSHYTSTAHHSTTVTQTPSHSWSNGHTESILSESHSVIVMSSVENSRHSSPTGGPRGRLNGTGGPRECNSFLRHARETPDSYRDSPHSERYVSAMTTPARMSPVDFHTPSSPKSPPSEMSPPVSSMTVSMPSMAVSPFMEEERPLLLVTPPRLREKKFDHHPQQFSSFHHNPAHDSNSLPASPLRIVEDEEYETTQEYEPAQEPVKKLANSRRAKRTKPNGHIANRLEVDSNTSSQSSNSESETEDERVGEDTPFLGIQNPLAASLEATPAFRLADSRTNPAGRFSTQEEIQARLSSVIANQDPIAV
SMILES,composite z-score [1],composite z-score [2],composite z-score [3],composite z-score [4],composite z-score [5],composite z-score [6],composite z-score [7],z-score [8],composite z-score [9],composite z-score [10],composite z-score [11],z-score [12],z-score [13],z-score [14],composite z-score [15],z-score [16],composite z-score [17],composite z-score [18],composite z-score [19],composite z-score [20]
O=C(O)[C@H]1C[C@H]2C(=O)NCC(=O)N2[C@H]1c1ccc(O)cc1,0.136,0.202,-0.0996,-0.224,-0.424,-0.235,1.4,3.81 (inactive),0.025,-0.226,0.294,-0.512 (inactive),-0.81 (inactive),-0.373 (inactive),1.05,1.68 (inactive),-0.025,0.884,0.55,0.308
COc1ccc([Si](C)(C)[C@@H]2[C@@H](CCn3cc([C@H](O)c4ccccc4)nn3)O[C@]3(C(=O)N(Cc4cccc(N5CCOC5=O)c4)c4ccccc43)[C@H]2C)cc1,0.752,-0.268,-0.152,-0.368,-1.11,0.0895,-0.0072,1.34 (inactive),-0.64,-0.236,-0.217,1.56 (inactive),1.45 (inactive),3.61 (inactive),0.697,0.894 (inactive),-0.117,-0.89,-1.29,-0.278
O=C1O[C@H](c2ccccc2)[C@H](c2ccccc2)N2[C@H]1[C@@H](C(=O)N1CCN(c3ncccn3)CC1)[C@]1(C(=O)Nc3ccccc31)[C@H]2c1ccc(OCCO)cc1,-0.371,0.0417,-0.106,0.309,1.18,0.0248,1.31,1.03 (inactive),0.348,0.34,1.56,2.72 (inactive),0.573 (inactive),4.75 (inactive),2.35,2.9 (inactive),-0.037,1.88,1.1,-0.0763
C[N+](C)(C)CCCCCCNC(=O)[C@H]1C[C@H]2C(=O)N3CCC[C@H]3C(=O)N2[C@H]1c1ccc(O)cc1,0.159,1.01,-0.116,-0.0314,-0.967,1.96,1.37,3.58 (inactive),-0.106,-0.0618,1.54,-0.842 (inactive),-0.153 (inactive),-0.185 (inactive),2.96,0.89 (inactive),0.0087,0.785,0.6,-0.36
CC(C)C[C@@H]1NC(=O)[C@H]2C[C@@H](C(=O)NCCCCCCNC(=O)CS)[C@@H](c3cccc(OCCO)c3)N2C1=O,-0.206,0.0281,-0.0493,0.43,1.39,1.24,1.32,-0.154 (inactive),0.752,-0.0645,1.4,-2 (inactive),0.251 (inactive),0.24 (inactive),2.85,0.645 (inactive),-0.108,1.7,1.04,0.0798
COC(=O)[C@@]1(Cc2ccc(OC)cc2)[C@H]2c3cc(C(=O)N4CCCC4)n(Cc4cc(F)cc5c4OCOC5)c3C[C@H]2CN1C(=O)c1ccccc1,0.152,-0.0429,0.275,0.535,1.74,2.29,1.28,1.61 (inactive),0.83,1.14,-0.829,-0.0795 (inactive),-0.87 (inactive),0 (inactive),3.27,-1.28 (inactive),0.499,-0.307,0.77,0.241
C=C(COC)C(=O)CC[C@@H](OC(=O)c1cccnc1)c1ccc(CO)o1,-0.376,0.0139,-0.085,-0.0132,0.167,1.16,0.645,0.614 (inactive),0.0848,0.274,1.35,0.692 (inactive),-0.0164 (inactive),-0.336 (inactive),0.991,0.255 (inactive),-0.21,0.817,0.574,-0.137
C=CCNC(=O)[C@@H]1[C@H]2C(=O)O[C@H](c3ccccc3)[C@H](c3ccccc3)N2[C@H](c2ccccc2OCCO)[C@@]12C(=O)Nc1ccc(C#CC3=CCCCC3)cc12,-0.098,0.571,0.0368,0.865,1.25,0.948,1.12,0.0472 (inactive),0.639,0.134,1.55,1.05 (inactive),-3.5 (inactive),2.87 (inactive),2.75,1.47 (inactive),0.058,0.983,1.11,-0.0185
[N-]=[N+]=NCc1ccccc1[C@@H]1OC(c2ccc(OCCCO)cc2)=N[C@]1(Cc1ccccc1N=[N+]=[N-])C(=O)NCc1ccccc1,-0.253,0.485,-0.0287,0.272,1.15,0.612,1.05,-1.66 (inactive),0.221,-0.113,1.55,1.1 (inactive),1.44 (inactive),8.41 (active),2.45,-0.911 (inactive),0.139,0.646,1.13,0.123
N#Cc1ccc(NN2C(C(O)c3ccc([N+](=O)[O-])cc3)C=CC3C(=O)N(c4ccccc4)C(=O)C32)cc1 (stereo not given),0.298,-0.0479,0.11,0.921,1.59,1.66,1.35,0.536 (inactive),0.899,-0.287,0.698,-0.0094 (inactive),1.2 (inactive),1.39 (inactive),3.29,-1.75 (inactive),0.0478,-0.299,1.06,0.0478
O=C1O[C@H](c2ccccc2)[C@H](c2ccccc2)N2[C@H]1[C@@H](C(=O)O)[C@]1(C(=O)Nc3ccc(C#CC4(O)CCCCCC4)cc31)[C@H]2c1ccc(OCCO)cc1,-0.133,-0.337,0.0201,0.564,0.263,1.85,1.14,1.11 (inactive),1.07,-0.0994,1.37,2.28 (inactive),0.219 (inactive),0.124 (inactive),3.58,-0.831 (inactive),-0.124,-0.338,0.528,-0.216

# — PubChem BioAssay
